The nature of assay [1]: qHTS assay to test for compound auto fluorescence at 535 nm (green) in HEK293 cells (AID 720680). For orientation: In qHTS, concentration-response curves come from the screen itself.
Assay [2] is described as follows: qHTS assay to test for compound auto fluorescence at 460 nm (blue) in HEK293 cell free culture (AID 720681). Summed up:
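Compounds were added to cell-free DMEM with 10% FBS and fluorescence read directly. The blue channel used 405 nm excitation and 460 nm emission, with triamterene as the reference fluorophore.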

Assay [3] can be described thus: qHTS assay to test for compound auto fluorescence at 535 nm (green) in HEK293 cell free culture (AID 720682). The method, boiled down:
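Steps: dispense DMEM/10% FBS into empty wells; pin in compound or DMSO; measure fluorescence at 485/535 nm. Values are fluorescein equivalents.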

The nature of assay [4]: qHTS assay to test for compound auto fluorescence at 590 nm (red) in HEK293 cell free culture (AID 720683). The method, boiled down: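 Cell-free wells of DMEM with 10% FBS received compound, and intrinsic fluorescence was read at excitation/emission 540/590 nm. Values expressed as equivalence to Rose Bengal sodium.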
Assay [5] can be described thus: qHTS assay to test for compound auto fluorescence at 590 nm (red) in HepG2 cell free culture (AID 720684). Summed up: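 Rose Bengal sodium served as the reference for red signal. Test compounds were dispensed into serum-containing MEM (10% FBS) without cells, and plates were read at 540/590 nm.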
The nature of assay [6]: qHTS assay to test for compound auto fluorescence at 460 nm (blue) in HepG2 cell free culture (AID 720685). The method, boiled down: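 Cell-free plates of MEM plus 10% FBS received 23 nL compound or DMSO vehicle; blue-channel (405/460 nm) intensity scored against triamterene as reference fluorophore.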
Assay [7] in a line: qHTS assay to test for compound auto fluorescence at 535 nm (green) in HepG2 cell free culture (AID 720686).
A short description of assay [8]: qHTS assay for identifying genotoxic compounds that show differential cytotoxicity against isogenic chicken DT40 cell lines with known DNA damage response pathways - wild type cell line (AID 743012). Further: nearly all actives have a fitted effect of over 60% in size. Further: potency means the concentration at half of the fitted maximal effect. Summed up:
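Endpoint: CellTiter-Glo luminescence, 30 min RT. Cells: wild type DT40, 300/well. Exposure: compounds in DMSO, 40 h, 37 C/5% CO2, after ~0.5 h pre-incubation.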

Assay [9] is described as follows: qHTS assay for identifying genotoxic compounds that show differential cytotoxicity against isogenic chicken DT40 cell lines with known DNA damage response pathways - Rev3 mutant cell line (AID 743014). Further: nearly all actives have a fitted effect of over 55% in size. Further: potency means the concentration at half of the fitted maximal effect.
Assay [10] can be described thus: qHTS assay for identifying genotoxic compounds that show differential cytotoxicity against isogenic chicken DT40 cell lines with known DNA damage response pathways - Rad54/Ku70 mutant cell line (AID 743015). Further: nearly all actives have a fitted effect of over 60% in size. Further: potency means the concentration at half of the fitted maximal effect.
Assay [11] in a line: qHTS assay to identify small molecule antagonists of the androgen receptor (AR) signaling pathway - cell viability counter screen (AID 743033; further: nearly all actives have a fitted effect of over 45% in size; further: potency means the concentration at half of the fitted maximal effect).
A short description of assay [12]: qHTS assay to identify small molecule antagonists of the androgen receptor (AR) signaling pathway using the MDA cell line - cell viability counter screen (AID 743041; further: nearly all actives have a fitted effect of over 45% in size). Summed up:
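Cytotoxicity counter screen: MDA-kb2 AR-luc cells, compound + R1881, 16 h, 37C, 0% CO2; CellTiter-Fluor added at 15.5 h, fluorescence read after 30 min.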

Assay [13] is described as follows: qHTS assay to identify small molecule antagonists of the glucocorticoid receptor (GR) signaling pathway - cell viability counter screen (AID 720693). Further: nearly all actives have a fitted effect of over 55% in size.
Assay [14] addresses Androgen receptor (Homo sapiens) (UniProt P10275). As to the kind of experiment: qHTS assay to identify small molecule antagonists of the androgen receptor (AR) signaling pathway (AID 743035; active means well fitted inhibition curve with a large enough effect in the signal ratio in the repeat runs, not every such curve was filed as active; inconclusive means weak or mixed curves, or effect the other way; inactive means no such curve, though single readings can be large or run the other way; the % refers to the signal ratio). Summed up:
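R1881 agonist challenge of a HEK293 UAS-beta-lactamase AR reporter line in the presence of compound (16 h, 37C); signal taken as FRET fluorescence after 2 h with LiveBLAzer B/G substrate at room temperature.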

The target is the same in assay [15]. Put plainly: qHTS assay to identify small molecule agonists of the androgen receptor (AR) signaling pathway (AID 743036; active means well fitted activation curve with a large enough effect in the signal ratio in the repeat runs, with a control signal flat, not every such curve was filed as active; inconclusive means weak or mixed curves, or effect the other way; inactive means no such curve, though single readings can be large or run the other way; the % refers to the signal ratio). Summed up: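 Reporter line: GeneBLAzer AR-UAS-bla-GripTite (HEK293). Steps: plate cells, 4 h rest, add compounds, 16 h at 37C, add LiveBLAzer B/G substrate, 2 h at RT, read fluorescence.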
Assay [16] shares this target. As to the kind of experiment: qHTS assay to identify small molecule agonists of the androgen receptor (AR) signaling pathway using the MDA cell line (AID 743040; further: nearly all actives have a fitted effect of over 20% in size). The method, boiled down: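 Luciferase read-out, ONE-Glo, 30 min RT. Cells: MDA-kb2 AR-luc, MMTV promoter with AR and GR response elements. Compound exposure 16 h, 37C, 0% CO2, after 5 h pre-incubation. qHTS agonist mode.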

For assay [17] the target is unchanged. As to the kind of experiment: qHTS assay to identify small molecule antagonists of the androgen receptor (AR) signaling pathway using the MDA cell line (AID 743042; further: nearly all actives have a fitted effect of over 55% in size). Summed up: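 MDA-kb2 breast carcinoma cells carrying MMTV-luciferase (AR/GR responsive) were co-treated with compounds and the agonist R1881 for 16 h at 37C. Inhibition read as ONE-Glo luminescence; CellTiter-Fluor fluorescence measured in parallel for cytotoxicity.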

Assay [18] deals with Glucocorticoid receptor (Homo sapiens) (UniProt P04150). Put plainly: qHTS assay to identify small molecule agonists of the glucocorticoid receptor (GR) signaling pathway (AID 720691; active means well fitted activation curve with a large enough effect in the signal ratio in the repeat runs, not every such curve was filed as active; inconclusive means weak or mixed curves, or effect the other way; inactive means no such curve, though single readings can be large or run the other way; the % refers to the signal ratio; further: potency means the concentration at half of the fitted maximal effect). The following applies: GR-bla HeLa, beta-lactamase reporter ratio, 18 h; activation: at 62.4 µM (top of the series). Summed up:
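Measures GR pathway activation through a GRE-beta-lactamase reporter stably integrated in HeLa cells, with 18 h compound treatment at 37 C and fluorescence detection using a FRET substrate.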

Assay [19] in a line: qHTS assay to test for compound auto fluorescence at 460 nm (blue) in HepG2 cells (AID 720687). The method, boiled down:
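HepG2 cells in MEM with 10% FBS, attached overnight at 37 C, were exposed to compound or DMSO for 1 hr at 37 C, 5% CO2. Blue fluorescence was read at 405/460 nm, with triamterene as reference fluorophore.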

Assay [20] has as its target Glucocorticoid receptor (Homo sapiens) (UniProt P04150). As to the kind of experiment: qHTS assay to identify small molecule antagonists of the glucocorticoid receptor (GR) signaling pathway (AID 720692; active means well fitted inhibition curve with a large enough effect in the signal ratio in the repeat runs, not every such curve was filed as active; inconclusive means weak or mixed curves, or effect the other way; inactive means no such curve, though single readings can be large or run the other way; the % refers to the signal ratio). The method, boiled down: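 Tox21 10K library screened in concentration-response for blockade of dexamethasone (5 nM final)-induced GRE-bla reporter activity in HeLa cells; 18 h treatment, fluorescence read.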

The structures appear in SMILES notation. Active and inactive are the calls of the source. Unless noted, the call rests on the fitted dose curve; in most records, active means well fitted curve in the direction sought with a large enough effect in the repeat runs; inconclusive means weak or mixed curves; inactive means no such curve, though single readings can be large; an effect the other way counts as inactive or inconclusive.

Data on eight molecules can be found in PubChem BioAssay (Tox21).

Chain of Glucocorticoid receptor (Homo sapiens) (P04150 whole entry, looked up): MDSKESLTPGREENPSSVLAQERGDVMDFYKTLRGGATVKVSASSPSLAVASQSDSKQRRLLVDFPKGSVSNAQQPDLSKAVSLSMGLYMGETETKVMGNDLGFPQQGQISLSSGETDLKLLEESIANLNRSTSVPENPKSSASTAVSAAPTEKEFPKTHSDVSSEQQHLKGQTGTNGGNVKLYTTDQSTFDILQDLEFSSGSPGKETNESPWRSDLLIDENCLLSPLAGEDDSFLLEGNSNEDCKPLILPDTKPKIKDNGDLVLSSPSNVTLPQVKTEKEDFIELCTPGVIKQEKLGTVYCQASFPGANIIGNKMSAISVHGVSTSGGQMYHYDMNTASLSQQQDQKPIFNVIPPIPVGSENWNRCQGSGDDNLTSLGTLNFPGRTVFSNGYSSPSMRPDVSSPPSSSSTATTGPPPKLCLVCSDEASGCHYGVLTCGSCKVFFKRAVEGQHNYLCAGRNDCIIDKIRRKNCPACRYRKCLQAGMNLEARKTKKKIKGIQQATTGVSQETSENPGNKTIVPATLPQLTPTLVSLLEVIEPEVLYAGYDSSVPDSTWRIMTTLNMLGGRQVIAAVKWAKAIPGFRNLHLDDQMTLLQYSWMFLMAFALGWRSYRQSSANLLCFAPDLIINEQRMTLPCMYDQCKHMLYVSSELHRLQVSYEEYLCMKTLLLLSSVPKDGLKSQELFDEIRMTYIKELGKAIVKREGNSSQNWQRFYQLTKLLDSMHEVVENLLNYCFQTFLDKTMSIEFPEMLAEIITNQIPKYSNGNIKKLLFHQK
Chain of Androgen receptor (Homo sapiens) (P10275 whole entry, looked up): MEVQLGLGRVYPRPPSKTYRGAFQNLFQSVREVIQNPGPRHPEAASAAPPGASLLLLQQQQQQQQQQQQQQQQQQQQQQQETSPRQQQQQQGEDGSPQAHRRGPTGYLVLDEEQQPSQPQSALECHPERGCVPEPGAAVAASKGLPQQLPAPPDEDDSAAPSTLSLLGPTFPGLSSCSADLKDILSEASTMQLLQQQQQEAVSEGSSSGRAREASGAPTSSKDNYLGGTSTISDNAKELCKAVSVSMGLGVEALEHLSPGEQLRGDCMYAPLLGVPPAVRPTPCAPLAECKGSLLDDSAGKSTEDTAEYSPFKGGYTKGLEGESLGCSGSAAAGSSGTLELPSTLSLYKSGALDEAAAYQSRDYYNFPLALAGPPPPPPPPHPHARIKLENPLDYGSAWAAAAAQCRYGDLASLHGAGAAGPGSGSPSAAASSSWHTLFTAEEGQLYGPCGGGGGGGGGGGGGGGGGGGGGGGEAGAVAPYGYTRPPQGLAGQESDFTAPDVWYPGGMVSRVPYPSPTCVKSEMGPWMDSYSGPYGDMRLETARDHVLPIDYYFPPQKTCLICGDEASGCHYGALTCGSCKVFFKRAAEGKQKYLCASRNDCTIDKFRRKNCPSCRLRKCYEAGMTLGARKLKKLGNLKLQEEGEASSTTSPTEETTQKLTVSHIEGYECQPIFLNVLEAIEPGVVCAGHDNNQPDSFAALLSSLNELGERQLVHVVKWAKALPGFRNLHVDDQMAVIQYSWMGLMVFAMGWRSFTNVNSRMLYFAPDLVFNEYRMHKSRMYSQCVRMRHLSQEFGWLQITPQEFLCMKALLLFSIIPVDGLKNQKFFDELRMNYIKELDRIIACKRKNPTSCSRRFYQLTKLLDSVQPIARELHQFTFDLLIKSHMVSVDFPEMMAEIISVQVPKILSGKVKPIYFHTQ

`C#C[C@]1(O)CC[C@H]2[C@@H]3CCC4=CCCC[C@@H]4[C@H]3C(=C)C[C@@]21CC`: the Potency result in assay [1], in [2], in [3], in assay [4], in [5] and in [7] was “inactive” each time. Besides, the Potency result in [11] and in assay [12] was “inactive” in each case. Moreover, in assay [6], the molecule was classed as inactive. Also, the Potency in assay [8] was 13.3 µM (active); in assay [9] it was 15 µM (active); in assay [10] it was 21.1 µM (active).
For the molecule `CCc1ccc(S(=O)(=O)O)cc1`, the Potency entry in assay [1], in [2], in assay [3], in assay [4], in assay [5] and in assay [7] was “inactive” in each case. Also, the Potency entry in [13], in assay [8], in assay [10], in [11], in assay [14] and in assay [15] was “inactive” throughout. Further, the Potency result in assay [16], in [12] and in assay [17] was “inactive” each time. Besides, the call in assay [6] was inactive.
With `C[C@H]1C[C@@H]2[C@H]([C@@H](O)C[C@@]3(C)[C@H]2CC[C@]3(O)C(=O)COC(=O)CCC(=O)O)[C@@]2(C)C=CC(=O)C=C12`, the Potency result in [1], in assay [2], in assay [3], in assay [4], in assay [5] and in assay [7] was “inactive” in each case. For the same molecule, the Potency result in assay [13], in assay [10], in assay [11] and in [12] was “inactive” throughout. The molecule was classed as inactive in assay [6]. In addition, in assay [18], the Potency was 0.0268 µM [inconclusive] (active).
As for `O=C(O)c1ccc(OCCn2ccnc2)cc1`, the Potency result in assay [1], in assay [2], in assay [3], in assay [4], in [5] and in [18] was “inactive” each time. Also, the Potency entry in assay [20], in assay [13], in [8], in assay [9], in [10] and in assay [11] was “inactive” each time. For the same molecule, in assay [12], the Potency entry is “inactive”. Besides, the outcome in [6] and in assay [19] was inactive.
In the case of `O=C1/C(=C\c2cccs2)CCC/C1=C\c1cccs1`, the Potency result in [1], in assay [2], in assay [3], in assay [4], in assay [5] and in [7] was “inactive” throughout. In addition, the Potency result in assay [18], in assay [13], in [11], in assay [16], in assay [12] and in assay [17] was “inactive” each time. In addition, in assay [6], the molecule was called inactive. Further, the figures for the Potency in assay [8], in assay [9] and in assay [10] were 23.7 µM (active), 26.6 µM (active) and 29.8 µM (active), respectively.
For `O=C(Nc1ccc(/C=C/c2ccc(NC(=O)c3cc(S(=O)(=O)O)c4cccnc4c3O)cc2S(=O)(=O)O)c(S(=O)(=O)O)c1)c1cc(S(=O)(=O)O)c2cccnc2c1O`, the Potency result in assay [1], in assay [2], in assay [3], in [4], in [5] and in assay [18] was “inactive” each time. The Potency entry in assay [20], in assay [13], in assay [8] and in assay [11] was “inactive” each time. Besides, the molecule was classed as inactive in [6] and in assay [19]. Also, the Potency in assay [10] is 29.8 µM (active).
On to `CCN(CC)CCOc1ccc(-c2nc3cc(Cl)ccc3s2)cc1`, for which the Potency result in assay [1], in [2], in [3], in [4], in assay [5] and in assay [7] was “inactive” throughout. In addition, in [18], the Potency result is “inactive”. The call in assay [6] was inactive. Further, the Potency in assay [8] is 0.944 µM (active); in assay [9], 1.06 µM (active); in assay [10], 1.06 µM (active); in assay [11] it was 23.9 µM (active).
Turning to `O=C(c1cc2ccccc2o1)N1CCN(Cc2ccccc2)CC1`, the Potency result in assay [1], in assay [2], in assay [3], in assay [4], in assay [5] and in [18] was “inactive” in each case. Moreover, the Potency entry in assay [13], in assay [11] and in assay [12] was “inactive” each time. Also, the molecule was called inactive in assay [6] and in [19]. For the same molecule, the Potency is 26.6 µM (active) in [8], 29.8 µM (active) in assay [9] and 29.8 µM (active) in assay [10].
